Among all 310,000 compounds or so, about 14,000 (4.5%) showed an effect of 50% or more. The effect is printed as a negative number. This is one part of a sample in which strong results are shown more often than they occur.
The compounds below were run against human ether-à-go-go-related gene (hERG) potassium channel (human, UniProt Q12809) (assay: primary screen, population patch clamp on CHO cells stably expressing hERG; higher = less effect of the substance).
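Further: peak tail current of the secondary pulse compared with the same well before compound.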

Chain of human ether-à-go-go-related gene (hERG) potassium channel (Q12809 whole entry, looked up): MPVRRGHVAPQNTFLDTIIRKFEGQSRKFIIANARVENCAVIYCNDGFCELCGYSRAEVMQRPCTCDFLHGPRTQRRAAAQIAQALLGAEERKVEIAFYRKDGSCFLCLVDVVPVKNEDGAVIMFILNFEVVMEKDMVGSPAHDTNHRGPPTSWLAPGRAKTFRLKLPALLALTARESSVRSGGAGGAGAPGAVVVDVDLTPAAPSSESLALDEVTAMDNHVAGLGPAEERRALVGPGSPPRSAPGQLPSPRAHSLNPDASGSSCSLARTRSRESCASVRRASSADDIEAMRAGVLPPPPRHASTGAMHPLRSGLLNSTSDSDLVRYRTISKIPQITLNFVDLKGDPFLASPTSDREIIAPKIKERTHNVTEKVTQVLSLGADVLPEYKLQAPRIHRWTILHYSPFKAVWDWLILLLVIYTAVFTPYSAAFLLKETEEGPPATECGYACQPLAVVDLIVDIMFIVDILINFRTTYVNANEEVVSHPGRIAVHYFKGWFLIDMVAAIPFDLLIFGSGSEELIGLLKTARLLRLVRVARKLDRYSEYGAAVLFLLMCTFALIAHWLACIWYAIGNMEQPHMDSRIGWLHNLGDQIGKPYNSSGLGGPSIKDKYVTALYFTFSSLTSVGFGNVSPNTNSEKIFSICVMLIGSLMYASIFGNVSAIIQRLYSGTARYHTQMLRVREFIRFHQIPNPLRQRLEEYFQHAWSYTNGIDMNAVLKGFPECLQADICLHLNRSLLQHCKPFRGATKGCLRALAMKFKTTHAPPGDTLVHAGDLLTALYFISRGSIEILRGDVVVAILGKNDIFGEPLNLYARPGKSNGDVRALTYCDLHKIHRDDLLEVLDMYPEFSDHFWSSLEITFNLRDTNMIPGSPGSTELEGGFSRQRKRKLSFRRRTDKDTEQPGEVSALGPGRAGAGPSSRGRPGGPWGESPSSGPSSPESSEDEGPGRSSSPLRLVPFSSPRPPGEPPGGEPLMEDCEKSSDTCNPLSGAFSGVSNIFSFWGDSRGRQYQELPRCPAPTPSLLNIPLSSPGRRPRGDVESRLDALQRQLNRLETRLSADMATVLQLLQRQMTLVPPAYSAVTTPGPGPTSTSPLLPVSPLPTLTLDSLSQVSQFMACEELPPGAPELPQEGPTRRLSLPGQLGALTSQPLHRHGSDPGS

| SMILES | hERG current change (%, negative = inhibition) at 10uM |
| --- | --- |
| Cc1ccc(S(=O)(=O)NCc2ccc(C(=O)N3CCN(c4ccccc4)CC3)cc2)cc1 | -18.6% |
| CCOC(=O)N1CCN(C(=O)C2CC(=O)N(c3ccc(C)cc3)C2)CC1 (centres unmarked) | -47.9% |
| CC(=O)Nc1c(Nc2ccccc2)c2ccccc2oc1=O | 3.92% |
| CN(C)CCN(C(=O)c1ccc2c(c1)OCCO2)c1nc2ccc(Cl)cc2s1.Cl | -1.19% |
| CCCCC(CC)C(=O)Nc1ccc(Nc2ccccc2)cc1 (centres unmarked) | -12.8% |
| CCOc1ccccc1NC(=O)COc1cccc(-n2cnnn2)c1 | -27.2% |
| Cc1nc2sc3c(=O)[nH]nnc3c2c(C)c1Br | 15.5% |
| C=CCN1C(=O)C(O)(CC(=O)c2ccc(OC)cc2OC)c2cc(Br)ccc21 (centres unmarked) | -3.68% |
| ON1C(c2ccc(Cl)cc2Cl)N(O)[C@H]2CCCC[C@H]21 (some centres unmarked) | -1.85% |
| CCCCn1c(=N)c(S(=O)(=O)c2ccc(Br)cc2)cc2c(=O)n3cccc(C)c3nc21 | 13% |
| Cc1ccc(N2CCN(S(=O)(=O)c3nnc(NC(=O)c4ccco4)s3)CC2)cc1 | 15.6% |
| COC(=O)C1=C(c2ccc(S(C)(=O)=O)cc2)C[C@@H]2CC[C@H]1N2C(=O)NCc1cccc2ccccc12 | -61.6% |
| CC(C)c1ccc(NC(=O)C2CCN(C(=O)[C@@H]3Cc4ccccc4CN3)CC2)cc1 | -67.4% |
| CN(CCc1nc2ccc(Cl)cc2[nH]1)Cc1nc(CC2CC2)no1 | -50.8% |
| O=C(Nc1ccc(Cl)cc1C(=O)N1CCCC1)c1cccc([N+](=O)[O-])c1 | -12% |
| O=C(CCCc1ccccc1)Nc1ccnn1C1CCN(Cc2ccccc2)CC1 | -77.3% |
| NC(=O)C1(S(=O)(=O)c2ccccc2)CCCCC1 | 13.2% |
| CC(C)Oc1ccc(OCCn2c(S(=O)(=O)O)nc3c(N)ncnc32)cc1 | 15.9% |
| Cc1cccc(N2CCc3c2nc2ccccc2c3N)c1.O=C(O)C(=O)O | -53.7% |
| COc1ccc(Nc2nccc(OC)c2C#N)cc1 | -38.8% |
| Cc1sc2nc(CN3CCCC3)nc(NCc3ccncc3)c2c1C | -69.1% |
| O=C(NCC1CCC(C(=O)O)CC1)OCc1ccccc1 (centres unmarked) | 3.13% |

| SMILES | hERG current change (%, negative = inhibition) at 10uM |
| --- | --- |
| Cc1ccc(NC(=O)c2ccc(Cl)c(NC(=O)c3cccs3)c2)cc1 | -12.5% |
| COc1ccc(OCc2cc(C(=O)NCC(C)(C)N3CCOCC3)no2)c(Cl)c1 | -31.8% |
| CC(C)(C)NC(=O)COC(=O)c1ccccc1NC(=O)c1ccco1 | -7.06% |
| CC(=O)C1=C(O)C(=O)OC1c1ccc(Cl)cc1 (centres unmarked) | 7.92% |
| O=S(=O)(NCCc1ccncc1)c1ccccc1 | 4.04% |
| CC(C)OC(=O)c1ccc(OC(=O)c2cccnc2)cc1 | 12.5% |
| Oc1ccc(Br)cc1CNn1cnnc1 | 13.9% |
| CCCNC(=O)C1(CC2CC(c3ccccc3)=NO2)CCNCC1 (centres unmarked) | 23.5% |
| Cc1ccc(C(=O)NC(C)c2ccc(-n3ccnc3)cc2)cc1 (centres unmarked) | -54% |
| Cc1ccc(S(=O)(=O)N2CCCCC2)cc1C(=O)c1nccn1C | -2.56% |
| N=c1c2c(-c3ccccc3)c(-c3ccccc3)n(Cc3ccco3)c2ncn1Cc1ccccc1 | -69.3% |
| COc1ccccc1N/C(N)=N/c1nc(C)cc(C)n1 | -32.9% |
| COc1ccc(-n2cc(CNCCc3cnc[nH]3)c(-c3cccc(F)c3)n2)cc1 | -28.9% |
| CC(=O)Nc1ccc(/C=C/C(=O)c2ccc3c(c2)OCCO3)cc1 | -0.901% |
| COc1cc(C(=S)N2CCOCC2)ccc1O | 29.3% |
| CCOc1ccc(S(=O)(=O)NCc2cccnc2)cc1 | 15.5% |
| CC(=O)Nc1ccc(OCC(O)CN2CCN(c3ccc(Cl)cc3)CC2)cc1 (centres unmarked) | -52.7% |
| Cc1cccc(CNc2ccc(C(CC(N)=O)NC(=O)Cc3cccc4ccccc34)cc2[N+](=O)[O-])c1 (centres unmarked) | 7.02% |
| COc1ccc(Nc2c3ccccc3nc3ccccc23)cc1 | -69.6% |
| CCOC(=O)N1CCC(N(CCCOC)C(=O)Nc2ccc(CC)cc2)CC1 | -48.6% |
| CCOc1cccc(CNCCO)c1OCc1ccc(Cl)cc1.Cl | -53.2% |
| C=CCN1CC[C@]23c4c5ccc(O)c4O[C@H]2/C(=N/NC(=O)c2ccccc2)CC[C@@]3(O)[C@H]1C5 | -69.1% |

| SMILES | hERG current change (%, negative = inhibition) at 10uM |
| --- | --- |
| O=C(CNS(=O)(=O)c1ccccc1)N1CCN(Cc2ccccc2)CC1 | 5.89% |
| Fc1ccc(-c2c[nH]c(=S)n2Cc2ccccc2)cc1 | -38% |
| COc1ccc(C(=O)COC(=O)/C=C/c2ccc(S(=O)(=O)Nc3cccc(S(N)(=O)=O)c3)cc2)cc1 | 4.88% |
| COc1ccc(C(=O)NCc2nnc(SCC(=O)Nc3cccc(F)c3)o2)cc1 | -1.96% |
| COc1ccc(-c2nc(SC(CC(=O)NCc3ccccc3)c3ccc(OC)c(OC)c3)n[nH]2)cc1 (centres unmarked) | -0.421% |
| CN1CCC(NC(=O)Nc2cccc(C(F)(F)F)c2)CC1 | -0.705% |
| CCOc1ccc(CCNC(=O)c2ccc(Cl)c(S(=O)(=O)N3CCOCC3)c2)cc1OCC | -20.4% |
| O=c1c2ccccc2[nH]c(=S)n1CCCN1CCC(Cc2ccccc2)CC1 | -73.6% |
| OCCC1CN(Cc2nc3ccc(F)cc3[nH]2)CCN1C1CCCC1 (centres unmarked) | -15.9% |
| O=C(CSc1nc2ccccc2c(=O)n1CCCO)NC1CC1 | -13.4% |
| CCOc1ccccc1NC(=O)C(C)CC (centres unmarked) | -6.76% |
| Cc1cccc(NC(=O)c2cc3c(s2)-c2c(C)cccc2OC3)n1 | 29.2% |
| Cc1nc2ccccc2c(=O)n1NC(=O)C1CC1 | 16.3% |
| O=C(Cc1ccc(-c2ccccc2)cc1)Nc1ccccc1 | 19.1% |
| CCOC(=O)N1CCN(CC(O)COc2c(C)cccc2C)CC1.Cl (centres unmarked) | -15.7% |
| FC(F)(F)c1cnc(N2CCC(=NOCc3ccc(Cl)cc3)CC2)c(Cl)c1 | 29.6% |
| Cc1ccc(NC(=O)C(C)Oc2ccccc2)cc1S(=O)(=O)N1CCCCCC1 (centres unmarked) | -7.7% |
| COc1ccc(C(=O)c2c3ccccc3[n+]([O-])n2CCC[NH3+])cc1.O=C([O-])C(F)(F)F | -28.9% |
| CCC1=Nc2ccc(Br)cc2C(c2ccccc2)N1CC(=O)OC (centres unmarked) | -59.1% |
| CC1=NCCc2c1[nH]c1ccccc21 | -22.7% |
| CCN(CC(=O)Nc1ccc(S(=O)(=O)N2CCOCC2)cc1)Cc1ccccc1 | -16.5% |
| CC1CCN(c2c(NCc3ccc(C(=O)N4c5ccccc5CC4C)cc3)c(=O)c2=O)CC1 (centres unmarked) | -13% |

| SMILES | hERG current change (%, negative = inhibition) at 10uM |
| --- | --- |
| COc1ccc2nc(SCc3cccc(C)c3)nc(C)c2c1 | -10.9% |
| Cc1cnc(C(=O)Nc2cc(S(=O)(=O)N3CCOCC3)ccc2N2CCN(C)CC2)cn1 | -18.6% |
| Cc1ccc2nc(-c3ccc(N4C(=NC(=O)CCC(=O)O)SC5CS(=O)(=O)CC54)cc3)sc2c1 (centres unmarked) | -19.3% |
| CCOC(=O)c1c(NC(C)=O)sc2c(O)c(Br)ccc12 | 6.88% |
| CC(C)(O)C#Cc1ccc(CN2CCN(Cc3ccccc3)C(CCO)C2)s1 (centres unmarked) | 4.64% |
| O=C(N/N=C/c1cccc([N+](=O)[O-])c1)C1CC(=O)N(c2ccc(Br)cc2)C1 (centres unmarked) | -46.6% |
| Cc1cc(-c2ccc(C)c(S(=O)(=O)NCCN3CCC(C)CC3)c2)on1 | -12.8% |
| CCN1CCN(c2ccc(S(=O)(=O)N3CCCCC3)cc2NC(=O)COc2ccc(Cl)cc2)CC1 | -15.2% |
| O=C1CCN(CCc2ccccc2)CCN1[C@H](CO)c1ccccc1 | -25.7% |
| CCOC(=O)c1c(-c2ccccc2)oc2ccc(OC)cc12 | 1.46% |
| CCOc1ccc(-c2n[nH]c(C)c2Oc2ccc(OC)cc2)c(O)c1 | -6.31% |
| OCCC1CN(Cc2cccc(-c3ccco3)c2)CCN1Cc1ccsc1 (centres unmarked) | -71.6% |
| COc1ccc(N(CC(=O)N2CCN(Cc3ccc4c(c3)OCO4)CC2)S(=O)(=O)c2ccc(F)cc2)cc1 | -84.6% |
| CCN(CC)C(=O)COc1ccc(Br)cc1Cl | -11.8% |
| COc1ccc(C(=O)NCCSCc2ccccc2)cc1OC | -5.31% |
| CCOC(=O)Nc1ccc(C(=O)/C=C/c2ccccc2)cc1 | -7.78% |
| Oc1ccc(Nc2nnc(-c3ccc(O)cc3)c3ccccc23)cc1 | 24.3% |
| CC1=Nc2ccc(Br)cc2C(c2ccccc2)N1CC(=O)O (centres unmarked) | 33.7% |
| COc1ccc(-c2nc(CS(=O)CC(=O)NC(C)CCc3ccccc3)c(C)o2)cc1OC (centres unmarked) | -16.8% |
| CCc1ccc(NC(=O)N(Cc2cccnc2)Cc2ccco2)cc1 | -53.1% |
